Reference: PubChem BioAssay (Tox21)
Unmarked numbers belong to inactive results. Inconclusive results are not listed. Where a call stands in place of a potency, no number is given. The source made the active and inactive calls. Unless noted, calls follow the shape of the dose curve; as a rule, active = well fitted curve in the direction sought with a large enough effect in the repeat runs; inconclusive = weak or mixed curves; inactive = no such curve, though single readings can be large; an effect the other way counts as inactive or inconclusive.

Experiments:
[1] = qHTS assay for small molecules that induce genotoxicity in human embryonic kidney cells expressing luciferase-tagged ATAD5 (AID 651632); also: nearly all actives have a fitted effect of over 15% in size
In short: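 HEK293T cells carrying a luciferase reporter tagged to ATAD5 were exposed to compound or DMSO vehicle for 16 hr at 37C, 5% CO2. Amplite was added, and after 30 min at room temperature luciferase activity was read as a marker of ATAD5 induction.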

[2] = qHTS assay for small molecule agonists of the p53 signaling pathway - cell viability (AID 651633; calls by dose curve;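 also: p53RE-bla HCT reporter cells with a stable beta-lactamase p53 reporter; series mostly up to about 83 µM; nearly all actives have a fitted effect of over 30% in size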)
In short: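 Viability counter-read: CellTiter-Glo luminescence (30 min, room temperature) in the same p53RE-bla plates. These plates had been exposed to compounds for 16 h at 37 C.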

[3] = qHTS assay for small molecules that induce genotoxicity in human embryonic kidney cells expressing luciferase-tagged ATAD5 - cell viability (AID 651634; calls by dose curve; also: nearly all actives have a fitted effect of over 25% in size)
In short: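 HEK293T cells expressing luciferase-tagged ATAD5 were exposed to compound or DMSO for 15.5 hr at 37C, 5% CO2. Viability was then read as live-cell protease activity by CellTiter-Fluor fluorescence after 30 min at 37C.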

[4] = qHTS assay for small molecule disruptors of the mitochondrial membrane potential - cell viability (AID 720634; calls by dose curve;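 also: human HepG2 liver cancer cells; series mostly up to about 83 µM; nearly all actives have a fitted effect of over 20% in size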)
In short: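 HepG2 cells seeded overnight at 37 C, then exposed to compound or DMSO for 1 hr at 37 C, 5% CO2. m-MPI dye added, then CellTiter-Glo for 30 min at room temperature; viability read as ATP luminescence.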

[5] = qHTS assay to test for compound auto fluorescence at 590 nm (red) in HepG2 cells (AID 720674)
In short: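 We screened compounds on adherent HepG2 cells, incubating them for an hour at 37 C in 5% CO2 before reading emission at 590 nm under 540 nm excitation; values reflect equivalence to Rose Bengal sodium fluorescence.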

[6] = qHTS assay to test for compound auto fluorescence at 535 nm (green) in HepG2 cells (AID 720675)
[7] = qHTS assay to test for compound auto fluorescence at 460 nm (blue) in HEK293 cells (AID 720678)
In short: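 Blue read-out at excitation 405 nm and emission 460 nm follows overnight compound exposure of HEK293 cells at 37C in 5% CO2. Activity is given as auto fluorescence equivalency to triamterene.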

[8] = qHTS assay to test for compound auto fluorescence at 590 nm (red) in HEK293 cells (AID 720679)
In short: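 Red channel, Ex/Em 540/590nm; signal expressed as equivalency to Rose Bengal sodium. HEK293, 2,000 cells/well, 10% dialyzed FBS; 23 nL compound pinned after 4-5 hr attachment; overnight 37C/5% CO2 before reading.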

[9] = qHTS assay to test for compound auto fluorescence at 535 nm (green) in HEK293 cells (AID 720680)
[10] = qHTS assay to test for compound auto fluorescence at 460 nm (blue) in HEK293 cell free culture (AID 720681)
In short: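 Blue fluorescence (Ex 405/Em 460 nm, triamterene-equivalent) was read immediately after pin transfer of compound or DMSO into medium (DMEM, 10% FBS) without cells.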

[11] = qHTS assay to test for compound auto fluorescence at 535 nm (green) in HEK293 cell free culture (AID 720682)
In short: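 Using fluorescein as calibrant, autofluorescence was quantified at 485/535 nm in cell-free DMEM containing 10% FBS after pintool addition of compound or vehicle.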

[12] = qHTS assay to test for compound auto fluorescence at 590 nm (red) in HEK293 cell free culture (AID 720683)
In short: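 Red-channel autofluorescence of compounds in culture medium (DMEM, 10% FBS), no cells, measured at 540/590 nm. Rose Bengal sodium is the reference fluorophore for equivalence.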

[13] = qHTS assay to test for compound auto fluorescence at 590 nm (red) in HepG2 cell free culture (AID 720684)
In short: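 Plate contents were MEM with 10% FBS plus test compound or DMSO, no cells. Fluorescence was recorded with 540 nm excitation and 590 nm emission.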

[14] = qHTS assay to test for compound auto fluorescence at 460 nm (blue) in HepG2 cell free culture (AID 720685)
In short: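 Compound (23 nL) or DMSO pinned into cell-free MEM with 10% FBS; blue fluorescence read at 405/460 nm excitation/emission, expressed as auto-fluorescence equivalency to triamterene.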

[15] = qHTS assay to test for compound auto fluorescence at 535 nm (green) in HepG2 cell free culture (AID 720686)
[16] = qHTS assay to test for compound auto fluorescence at 460 nm (blue) in HepG2 cells (AID 720687)
In short: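 Blue-channel autofluorescence (Ex/Em 405/460 nm, triamterene-equivalent) was measured after 1 hr compound exposure at 37 C, 5% CO2. Cells were HepG2, plated overnight at 37 C in MEM plus 10% FBS.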

[17] = qHTS assay for small molecule agonists of the p53 signaling pathway (AID 651631; calls by dose curve; also: nearly all actives have a fitted effect of over 15% in size)
In short: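 Stably transfected HCT-116 cells (beta-lactamase behind p53 response elements) get compounds after a 5 h settling period; 16 h later at 37 °C, FRET substrate is loaded and fluorescence read after 2 h.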

[18] = molecular target: Glucocorticoid receptor (Homo sapiens) (UniProt P04150); test: qHTS assay to identify small molecule agonists of the glucocorticoid receptor (GR) signaling pathway (AID 720691; active = well fitted activation curve with a large enough effect in the signal ratio in the repeat runs, not every such curve was filed as active; the % refers to the signal ratio)
In short: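 GR-bla HeLa cells (beta-lactamase reporter under glucocorticoid response element) were plated 4 h at 37 C/5% CO2, given compounds in DMSO, and incubated 18 h at 37 C. LiveBLAzer B/G FRET substrate was added for 2 h at room temperature, then fluorescence intensity read.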

[19] = molecular target: Glucocorticoid receptor (Homo sapiens) (UniProt P04150); test: qHTS assay to identify small molecule antagonists of the glucocorticoid receptor (GR) signaling pathway (AID 720692; active = well fitted inhibition curve with a large enough effect in the signal ratio in the repeat runs, not every such curve was filed as active; the % refers to the signal ratio; also: potency is read from the fitted curve at half-maximal effect)
In short: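 GR-bla HeLa cells (beta-lactamase reporter under glucocorticoid response element) were pre-plated 4 h at 37 C, treated with compounds plus 5 nM dexamethasone (final) for 18 h, then read by LiveBLAzer B/G FRET fluorescence after 2 h.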

[20] = qHTS assay for small molecule disruptors of the mitochondrial membrane potential (AID 720635)
In short: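 Mitochondrial membrane potential tracked with Mito-MPS dye, red aggregates (ex 540/em 590 nm) against green monomers (ex 490/em 535 nm). Compound treatment 1 hr at 37C, dye 30 min in HepG2.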

Glucocorticoid receptor (Homo sapiens), sequence (P04150 whole entry, looked up): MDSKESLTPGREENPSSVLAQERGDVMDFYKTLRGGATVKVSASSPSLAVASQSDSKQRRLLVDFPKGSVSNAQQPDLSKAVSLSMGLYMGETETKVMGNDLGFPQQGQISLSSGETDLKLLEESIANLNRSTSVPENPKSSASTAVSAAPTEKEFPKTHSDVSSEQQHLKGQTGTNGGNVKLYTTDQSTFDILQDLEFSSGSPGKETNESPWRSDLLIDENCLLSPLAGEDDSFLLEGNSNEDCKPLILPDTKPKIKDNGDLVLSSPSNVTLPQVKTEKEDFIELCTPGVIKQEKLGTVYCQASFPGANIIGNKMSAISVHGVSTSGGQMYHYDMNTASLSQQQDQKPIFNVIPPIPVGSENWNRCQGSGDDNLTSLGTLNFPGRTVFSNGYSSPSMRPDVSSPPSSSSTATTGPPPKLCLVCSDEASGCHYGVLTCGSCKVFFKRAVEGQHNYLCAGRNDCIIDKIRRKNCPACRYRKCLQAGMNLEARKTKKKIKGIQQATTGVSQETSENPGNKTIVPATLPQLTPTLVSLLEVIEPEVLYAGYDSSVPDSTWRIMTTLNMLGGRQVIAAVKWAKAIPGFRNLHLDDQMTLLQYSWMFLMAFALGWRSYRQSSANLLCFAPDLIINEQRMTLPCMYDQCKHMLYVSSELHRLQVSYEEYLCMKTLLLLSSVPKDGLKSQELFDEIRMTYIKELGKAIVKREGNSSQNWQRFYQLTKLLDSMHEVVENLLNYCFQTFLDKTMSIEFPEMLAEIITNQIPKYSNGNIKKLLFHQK

In the case of `CO[Si](CCCNCCN)(OC)OC`, the Potency [1] is reported as “inactive”, the Potency [2] is reported as “inactive” and the Potency [3] is reported as “inactive”. The Potency [4] was “inactive”, the outcome [5] was “inactive” and the outcome [6] was “inactive”. The Potency [7] was “inactive”, the outcome [8] was “inactive” and the outcome [9] was “inactive”. For the same molecule, the Potency [10] was “inactive”, the outcome [11] was “inactive” and the outcome [12] was “inactive”. For the same molecule, the outcome [13] was “inactive”, the Potency [14] was “inactive” and the outcome [15] was “inactive”. For the same molecule, the Potency [16] was “inactive”.

With `CC(C)c1ccc(C(C)C)cc1` the Potency [17] was “inactive”, the Potency [1] was “inactive” and the Potency [2] was “inactive”. For the same molecule, the Potency [3] was “inactive”, the Potency [4] was “inactive” and the outcome [5] was “inactive”. For the same molecule, the outcome [6] was “inactive”, the Potency [7] was “inactive” and the outcome [8] was “inactive”. For the same molecule, the Potency [10] was “inactive”, the outcome [11] was “inactive” and the outcome [12] was “inactive”. The outcome [13] was “inactive”, the Potency [14] was “inactive” and the outcome [15] was “inactive”. The Potency [16] was “inactive”, the outcome [18] was “inactive” and the Potency [19] was “inactive”.

In the case of `Cc1ncc(CO)c(CO)c1O`, the Potency [17] is reported as “inactive”, the Potency [2] is reported as “inactive” and the Potency [3] is reported as “inactive”. For the same molecule, the Potency [4] was “inactive”, the Potency [20] was “inactive” and the outcome [5] was “inactive”. For the same molecule, the outcome [6] was “inactive”, the Potency [7] was “inactive” and the outcome [8] was “inactive”. The Potency [10] was “inactive”, the outcome [12] was “inactive” and the outcome [13] was “inactive”. For the same molecule, the Potency [14] was “inactive” and the outcome [15] was “inactive”.

With `CCCCCCCCCCCC(=O)N(C)CC(=O)O` the Potency [1] was “inactive”, the activity change, negative = cytotoxicity [2] was 23.9% [at 8.08 µM] and the Potency [3] was “inactive”. The Potency [4] was “inactive”, the ratio activity, negative = MMP loss [20] was 7.77% [at 8.08 µM] and the outcome [5] was “inactive”. The outcome [6] was “inactive”, the Potency [7] was “inactive” and the outcome [8] was “inactive”. The outcome [9] was “inactive”, the Potency [10] was “inactive” and the outcome [11] was “inactive”. For the same molecule, the outcome [12] was “inactive”, the outcome [13] was “inactive” and the Potency [14] was “inactive”. The outcome [15] was “inactive”, the Potency [16] was “inactive” and the outcome [18] was “inactive”. It also gave an activity change, negative = inhibition [19] of -13% [at 7.04 µM].

In the case of `COc1cc(NC(=O)CC(C)=O)c(OC)cc1Cl`, the Potency [1] is reported as “inactive”, the Potency [2] is reported as “inactive” and the Potency [3] is reported as “inactive”. The Potency [4] was “inactive”, the Potency [20] was “inactive” and the outcome [5] was “inactive”. The outcome [6] was “inactive”, the Potency [7] was “inactive” and the outcome [8] was “inactive”. The Potency [10] was “inactive”, the outcome [11] was “inactive” and the outcome [12] was “inactive”. For the same molecule, the outcome [13] was “inactive”, the Potency [14] was “inactive” and the outcome [15] was “inactive”. The Potency [16] was “inactive”, the outcome [18] was “inactive” and the Potency [19] was 54.9 µM (active).

In the case of `Nc1cccc(N)n1`, the Potency [1] is reported as “inactive”, the Potency [3] is reported as “inactive” and the Potency [4] is reported as “inactive”. For the same molecule, the outcome [5] was “inactive”, the outcome [6] was “inactive” and the Potency [7] was “inactive”. For the same molecule, the outcome [8] was “inactive”, the outcome [9] was “inactive” and the Potency [10] was “inactive”. For the same molecule, the outcome [12] was “inactive”, the outcome [13] was “inactive” and the Potency [14] was “inactive”. For the same molecule, the outcome [15] was “inactive” and the outcome [18] was “inactive”.

In the case of `COc1c(Cl)ccc(Cl)c1C(=O)O`, the Potency [1] is reported as “inactive”, the Potency [2] is reported as “inactive” and the Potency [3] is reported as “inactive”. For the same molecule, the Potency [4] was “inactive”, the Potency [20] was “inactive” and the outcome [5] was “inactive”. The outcome [6] was “inactive”, the Potency [7] was “inactive” and the outcome [8] was “inactive”. For the same molecule, the outcome [9] was “inactive”, the Potency [10] was “inactive” and the outcome [12] was “inactive”. The outcome [13] was “inactive”, the Potency [14] was “inactive” and the outcome [15] was “inactive”.

In the case of `CS(=O)(=O)c1ccc(Cl)cc1`, the Potency [2] is reported as “inactive”, the Potency [3] is reported as “inactive” and the Potency [4] is reported as “inactive”. For the same molecule, the Potency [20] was “inactive”, the outcome [5] was “inactive” and the outcome [6] was “inactive”. For the same molecule, the Potency [7] was “inactive”, the outcome [8] was “inactive” and the Potency [10] was “inactive”. For the same molecule, the outcome [12] was “inactive”, the outcome [13] was “inactive” and the Potency [14] was “inactive”. For the same molecule, the outcome [15] was “inactive”, the Potency [16] was “inactive” and the outcome [18] was “inactive”. For the same molecule, the Potency [19] was “inactive”.

In the case of `NC1CCCCC1N` (configuration not stated), the Potency [17] is reported as “inactive”, the Potency [2] is reported as “inactive” and the Potency [3] is reported as “inactive”. The outcome [5] was “inactive”, the outcome [6] was “inactive” and the Potency [7] was “inactive”. The outcome [8] was “inactive”, the outcome [9] was “inactive” and the Potency [10] was “inactive”. For the same molecule, the outcome [11] was “inactive”, the outcome [12] was “inactive” and the outcome [13] was “inactive”. The Potency [14] was “inactive”, the outcome [15] was “inactive” and the Potency [16] was “inactive”. For the same molecule, the outcome [18] was “inactive” and the Potency [19] was “inactive”.
